The values that follow come from PubChem BioAssay (NCATS).

This test is described as follows: qHTS Assay for Identifying Gametocytocidal Compounds (AID 743244).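 Note: actives lower the fluorescent signal which means gametocytes are killed.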 The settings on record: P. falciparum 3D7 stage III-V gametocytes, alamarBlue, 72 h; max response: active compounds read low. An outline of the steps:
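Using 20,000 stage III–V 3D7 gametocytes per well, compounds were incubated 72 h under 37 °C/5% CO2. Viability was then assessed by 24 h alamarBlue reduction, measured fluorometrically at 525/598 nm.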
On the technique in general: In qHTS, concentration-response curves come from the screen itself.

Inconclusive results are not listed. Values without a mark were called inactive. Calls come from the whole dose curve; as a rule, active = well fitted curve in the direction sought with a large enough effect; inconclusive = small, poorly fitted or top-dose-only effect, or another doubt; inactive = no such curve, though single readings can be large or run the other way. Where a SMILES comes first, the peptide text is derived from it. Bridges are numbered along the chain shown (N, C = ends). [ ]: non-standard residue; d: D form. hArg = N=C(N)NCCCC[C@H](N)C(=O)O; Mpa = O=C(O)CCS
% is set by controls: 0 for no effect and ±100 for the full control effect.

In the case of `CC(C)C[C@@H](N)C(=O)O`, the max response is -9.37%.

On to `CCc1nnc(NS(=O)(=O)c2ccc(N)cc2)s1`, for which the max response is -5.5%.

Turning to `COc1ccc(Cc2cnc(N)nc2N)cc1OC`, the max response is 1.42%.

As for `NC(=O)[C@@H]1CSSCCC(=O)N[C@@H](CCCCN=C(N)N)C(=O)NCC(=O)N[C@@H](CC(=O)O)C(=O)N[C@@H](Cc2c[nH]c3ccccc23)C(=O)N2CCC[C@H]2C(=O)N1` ([Mpa][hArg]GDWPC-NH2; disulfide 1-7), the max response was 6.22%.

As to `COc1cc(O)cc(O)c1`, the max response was -9.75%.

With `COC(=O)c1ccccc1C(=O)c1ccc(OCCN2CCCCC2)cc1`, the max response was -9.15%.

As for `O=C(O)c1ccc[n+]([O-])c1`, the max response was -6.63%.

With `O=C(O)Cc1cn(-c2ccccc2)nc1-c1ccc(Cl)cc1`, the max response was 6.52%.

As to `C/C(=C(\CCO)SS/C(CCO)=C(\C)N(C=O)Cc1cnc(C)nc1N)N(C=O)Cc1cnc(C)nc1N`, the max response is -3.83%.

Regarding `Cc1ccccc1N=Nc1ccc(N=Nc2c(O)ccc3ccccc23)c(C)c1`, the max response is 7.02%.

`CC(N)CCCC(C)(C)O` (centres undefined): the max response is -9.78%.

On to `Cc1[nH]c(C)c(Cl)c(=O)c1Cl`, for which the max response was -2.25%.

Turning to `C1CCN2C[C@@H]3C[C@@H](CN4CCCC[C@@H]34)[C@H]2C1`, the max response is 2.03%.

Take `CC1(C)S[C@@H]2[C@H](NC(=O)C(C(=O)O)c3ccccc3)C(=O)N2[C@H]1C(=O)O` (some centres undefined): the max response was -0.734%.

Take `CCOC(=O)[C@H](CCc1ccccc1)N[C@@H](C)C(=O)N1CCC[C@H]1C(=O)O`: the max response was -2.72%.

With `COc1ccc(NS(=O)(=O)c2ccc(N)cc2)nn1`, the max response was 10.4%.

As to `CC[C@]12CCCN3CCc4c(n(c5ccccc45)[C@@](O)(C(=O)OC)C1)[C@@H]32`, the max response is 13.2%.

For the molecule `CC(C)(C)NCC(O)COc1cccc2c1CCC(=O)N2` (centres undefined), the max response is 15.2%.

On to `CC(C)c1cc2c(cc1S(=O)(=O)O)[C@@]1(C)CCC[C@@](C)(C(=O)O)[C@@H]1CC2`, for which the max response is -8.74%.

With `CCN(CC)CC1CCCCN1CC(=O)N1c2ccccc2C(=O)Nc2cccnc21` (centres undefined), the max response was 3.31%.

For `CC1(C)[C@@H](OC(=O)CCC(=O)O)CC[C@]2(C)[C@H]3C(=O)C=C4[C@@H]5C[C@@](C)(C(=O)O)CC[C@]5(C)CC[C@@]4(C)[C@]3(C)CC[C@@H]12`, the max response is -6.25%.

On to `C[C@@H](N)C(=O)O`, for which the max response was -2.49%.

In the case of `CC1CCN(CCCC(=O)c2ccc(F)cc2)CC1`, the max response was 1.92%.

As to `CN1CC(=O)NC1=N`, the max response was -8.6%.

`CNc1c2c(nn1C)CCCC2`: the max response was 6.79%.

For the molecule `CC(=O)Oc1cccc(O)c1`, the max response is 2.07%.

For the molecule `C=CCSCC1Nc2cc(Cl)c(S(N)(=O)=O)cc2S(=O)(=O)N1` (centres undefined), the max response was 15.7%.

For the molecule `Cc1c(NC(C)C)c(=O)n(-c2ccccc2)n1C`, the max response is -2.3%.

As for `Cc1cc(NC(=O)C2=C(O)c3ccccc3S(=O)(=O)N2C)no1`, the max response is -9.54%.

For `CN[C@@H]1[C@H](O)[C@H](NC)[C@H]2O[C@@]3(O)C(=O)C[C@@H](C)O[C@H]3O[C@@H]2[C@H]1O`, the max response is 2.93%.

As for `CCC(C)(CN(C)C)OC(=O)c1ccccc1` (centres undefined), the max response is -2.53%.

As to `Nc1ncnc(Nc2ccccc2)n1`, the max response is -1.5%.

`O=C(O)CCCc1ccccc1`: the max response is 13.9%.

With `CC1(C)S[C@@H]2[C@H](N=CN3CCCCCC3)C(=O)N2[C@H]1C(=O)O`, the max response is -2.77%.

Regarding `CCOC(N)=O`, the max response is -2.14%.

`Cc1cccc(C)c1NC(=O)CC12CCCN1CCC2`: the max response is 0.37%.

With `O=C(O)c1ccccc1OP(=O)(O)O`, the max response is -5.84%.

As to `C[C@@H](c1ncncc1F)C(O)(Cn1cncn1)c1ccc(F)cc1F` (some centres undefined), the max response is 4.12%.

Turning to `O=C(O)c1ccccc1C(=O)Nc1ccc(S(=O)(=O)Nc2nccs2)cc1`, the max response is 31%.

In the case of `CC(=O)SC[C@@H](Cc1ccccc1)C(=O)NCC(=O)OCc1ccccc1`, the max response was 3.78%.

As for `COCC(=O)Nc1c(I)c(C(=O)NCC(O)CO)c(I)c(C(=O)N(C)CC(O)CO)c1I` (centres undefined), the max response is 10.5%.

In the case of `O=C(NCC(O)CO)c1c(I)c(C(=O)NCC(O)CO)c(I)c(N(CCO)C(=O)CO)c1I` (centres undefined), the max response was 8.95%.

As for `CN1C(=O)CC(c2ccccc2)C1=O` (centres undefined), the max response is -11.3%.

`COc1ccccc1OCC(O)CO` (centres undefined): the max response was 10.4%.

As to `NC(=O)CCCCC1CCSS1` (centres undefined), the max response was 0.706%.

Regarding `COc1ccccc1OC(=O)Oc1ccccc1OC`, the max response is 1.99%.

For `CC(C)=CCC[C@@](C)(O)[C@H]1CC=C(C)CC1`, the max response is 10.2%.

Regarding `C[C@@H]1CCC[C@H](C)N1`, the max response was 20.8%.

Turning to `Cn1c(=O)c2c(ncn2CCO)n(C)c1=O`, the max response is 6.91%.
